{"source": "PubChem BioAssay (NCATS)", "note": "Results filed as inconclusive are left out. The source made the active and inactive calls. Calls come from the whole dose curve; as a rule, active = well fitted activation curve with a large enough effect; inconclusive = small, poorly fitted or top-dose-only effect; inactive = no such curve, though single readings can be large or run the other way. Potency is the fitted concentration of half-maximal effect.", "data": [{"target": "Cellular tumor antigen p53 (Homo sapiens) (UniProt P04637)", "sequence (P04637 whole entry, looked up)": "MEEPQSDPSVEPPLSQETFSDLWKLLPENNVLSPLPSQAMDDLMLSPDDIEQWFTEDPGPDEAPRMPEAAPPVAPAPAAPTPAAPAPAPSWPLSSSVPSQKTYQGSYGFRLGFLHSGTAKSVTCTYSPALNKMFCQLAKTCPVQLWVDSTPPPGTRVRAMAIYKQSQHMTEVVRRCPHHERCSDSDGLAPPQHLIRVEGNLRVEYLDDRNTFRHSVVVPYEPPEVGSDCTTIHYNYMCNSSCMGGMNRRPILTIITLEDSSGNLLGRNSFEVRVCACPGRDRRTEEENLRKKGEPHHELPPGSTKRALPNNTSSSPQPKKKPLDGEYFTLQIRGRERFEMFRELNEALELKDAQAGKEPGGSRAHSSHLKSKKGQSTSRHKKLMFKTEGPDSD", "assay": "Primary qHTS for small molecule compounds that upregulate eGFP-tagged delta133p53alpha (in N-terminal) cells. (AID 2060322); note: nearly all actives have a fitted effect of over 75% in size;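 for activation: series mostly up to about 56 µM; 0% = DMSO vehicle and 100% = reference activator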", "settings": "NCI-H358 eGFP-delta133p53alpha fluorescence, 24 h; activation: active compounds read high", "method_in_brief": "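NCI-H358 cells pre-induced 24 h with 10 ng/ml doxycycline to express N-terminal eGFP-delta133p53alpha, then dosed 24 h at 37C without doxycycline; fixed, Hoechst-stained, GFP intensity by laser scanning cytometry, normalized to DMSO (0%) and 57.5 uM 5-azacytidine (100%).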", "values": [{"smiles": "CCN1/C(=C/C=C/c2sc3ccccc3[n+]2CC)Sc2ccccc21", "Potency": "16.9 µM (active)"}, {"smiles": "NC(=O)NS(=O)(=O)c1ccc(N)cc1", "activation": "7.53% (inactive)"}, {"smiles": "CCCCC(C)(C)[C@H](O)C=C[C@H]1[C@H](O)CC(=O)[C@H]1CC=CCCCC(=O)O", "activation": "1.38% (inactive)"}, {"smiles": "O=C(O)Cc1ccc2c(c1)C(=O)c1ccccc1CO2", "activation": "7.34% (inactive)"}, {"smiles": "CN1C(=O)c2ccccc2C1=O", "activation": "7.53% (inactive)"}, {"smiles": "CCCCCC[C@@H](CCC)C(=O)O", "activation": "-13.4% (inactive)"}, {"smiles": "CCC=CC[C@H]1C(=O)CC[C@@H]1CC(=O)OC", "activation": "10.3% (inactive)"}, {"smiles": "CNC[C@@H](O)[C@@H](O)[C@H](O)[C@H](O)CO", "activation": "4.39% (inactive)"}, {"smiles": "CC(=O)N1CCN(c2ccc(OCc3nn(C)c(C)c3-c3cccc4c(CCCOc5cccc6ccccc56)c(C(=O)O)n(Cc5cccnc5)c34)cc2)CC1", "activation": "22.3% (inactive)"}, {"smiles": "[O-][n+]1ccccc1SSc1cccc[n+]1[O-]", "Potency": "0.379 µM (active)"}, {"smiles": "CCOC(=O)c1ccc(O)c(O)c1", "activation": "-23.2% (inactive)"}, {"smiles": "Cc1ccc2c(c1)c1c3n2CCNC3CCC1", "note": "(stereo not given)", "activation": "-0.837% (inactive)"}, {"smiles": "COc1ccc(-c2ccc(-c3cn(C(=O)N4CCCCC4c4ccccc4)nn3)cc2)cc1", "note": "(stereo not given)", "activation": "-8.11% (inactive)"}, {"smiles": "CO[C@H]1C[C@@H]2CC[C@@H](C)[C@@](O)(O2)C(=O)C(=O)N2CCCC[C@@H]2C(=O)O[C@H]([C@H](C)C[C@@H]2CC[C@H](OP(C)(C)=O)[C@H](OC)C2)CC(=O)[C@H](C)C=C(C)[C@@H](O)[C@@H](OC)C(=O)[C@H](C)C[C@H](C)C=CC=CC=C1C", "activation": "24.8% (inactive)"}, {"smiles": "CC(C)N1[N]C(=C2C=c3cc(O)ccc3=N2)c2c(N)ncnc21", "activation": "11.7% (inactive)"}, {"smiles": "CCCCC(O)/C=C(C)/C=C/C=C/C(=O)N1CCCC1=O", "note": "(stereo not given)", "activation": "13.4% (inactive)"}, {"smiles": "CO/N=C(\\C(=O)O)c1csc(NC(=O)CCl)n1", "activation": "-17.5% (inactive)"}, {"smiles": "Cc1nc2ccccc2n1Cc1ccc(Cl)cc1", "activation": "-11.7% (inactive)"}, {"smiles": "C=C1C(=CC=C2CCC[C@]3(C)[C@@H]([C@H](C)CCCC(C)(C)O)CC[C@@H]23)C[C@@H](O)C[C@@H]1O", "activation": "-4.26% (inactive)"}, {"smiles": "O=C(CCBr)N1CCN(C(=O)CCBr)CC1", "activation": "20.9% (inactive)"}, {"smiles": "NCCNc1cccc2ccccc12", "activation": "24.3% (inactive)"}, {"smiles": "CCCCc1cc2ccccc2c(OCCN(C)C)n1", "activation": "-0.565% (inactive)"}, {"smiles": "Cc1ncc(CSSCc2cnc(C)c(O)c2CO)c(CO)c1O", "activation": "-22% (inactive)"}, {"smiles": "O=C1OC(OC(=O)c2cccnc2Nc2cccc(C(F)(F)F)c2)c2ccccc21", "note": "(stereo not given)", "activation": "-25.4% (inactive)"}, {"smiles": "C1=CC2C3C=CC(C3)C2C1", "note": "(stereo not given)", "activation": "16.4% (inactive)"}, {"smiles": "CC(=O)N[C@@H](Cc1ccc(O)cc1)C(=O)O", "activation": "0.837% (inactive)"}, {"smiles": "COc1cc(C=O)ccc1O", "activation": "5.02% (inactive)"}, {"smiles": "O=C(N/N=C/c1ccccc1O)c1ccncc1", "activation": "-12.6% (inactive)"}, {"smiles": "FC(F)(F)C(F)(F)C(F)(F)C(F)(F)C(F)(F)C(F)(F)C(F)(F)C(F)(F)Br", "activation": "-14.1% (inactive)"}, {"smiles": "COc1cc(NC(C)CCCN)c2ncccc2c1", "note": "(stereo not given)", "Potency": "24.6 µM (active)"}, {"smiles": "CC(C)OC(=O)CCCC=CC[C@@H]1[C@H](C=C[C@@H](O)COc2cccc(C(F)(F)F)c2)[C@H](O)C[C@@H]1O", "activation": "-7.59% (inactive)"}, {"smiles": "CCOC(=O)N1CCC(n2c(=O)[nH]c3cc(Cl)ccc32)CC1", "activation": "-16.4% (inactive)"}, {"smiles": "CC(=O)OC[C@H]1O[C@@](COC(C)=O)(O[C@H]2O[C@H](COC(C)=O)[C@@H](OC(C)=O)[C@H](OC(C)=O)[C@H]2OC(C)=O)[C@@H](OC(C)=O)[C@@H]1OC(C)=O", "activation": "10.7% (inactive)"}, {"smiles": "CCOC(=O)c1c(N)sc2c1CCN(Cc1ccccc1)C2", "Potency": "15.5 µM (active)"}, {"smiles": "N[C@H](C(=O)O)[C@@H](O)c1ccc(O)c(O)c1", "activation": "5.02% (inactive)"}, {"smiles": "CCOC(=O)CN1CCCC1=O", "activation": "-0.837% (inactive)"}, {"smiles": "CC(C)(C)NCC(O)COc1cccc2c1CCC(=O)N2", "note": "(stereo not given)", "activation": "28.5% (inactive)"}, {"smiles": "CO[C@@H]1[C@@H](O[C@@H]2O[C@H](C)[C@@H](O[C@H]3C[C@@](C)(O)[C@@H](O)[C@H](C)O3)[C@H](N(C)C)[C@H]2O)[C@@H](CC=O)C[C@@H](C)[C@@H](O[C@@H]2CC[C@H](N(C)C)[C@@H](C)O2)/C=C/C=C/C[C@@H](C)OC(=O)C[C@H]1OC(C)=O", "activation": "-19.8% (inactive)"}, {"smiles": "O=C1c2c(O)cc(O)cc2O[C@H](c2cc(O)c(O)c(O)c2)[C@H]1O", "activation": "-0.847% (inactive)"}, {"smiles": "O=S(=O)(O)c1cc(I)c(O)c2ncccc12", "activation": "11.7% (inactive)"}]}]}
